“And” between values parts separate entries of the source, which are not always exact repeats. Equal entries are not always repeated. Records with an inconclusive call do not appear. The source made the active and inactive calls. Unless noted, the call rests on the fitted dose curve. Bounds are passed on as bounds.

Assay [1] is described as follows: Cell Viability - SK-N-SH (AID 435).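 Further: potency means the concentration at half of the fitted maximal effect; compound exposure lasted 40 h at 37 °C.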 The settings on record: SK-N-SH neuroblastoma cell viability qHTS. In a few lines:
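SK-N-SH human neuroblastoma cells (1500/well) were exposed to compounds in complete medium for 40 h at 37 °C, and intracellular ATP was then measured by CellTiter-Glo luminescence. AC50 was taken from Hill fits, normalized to DMSO and 100 uM tamoxifen.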

Assay [2] is described as follows: Cell Viability - NIH 3T3 (AID 541; active means well fitted curve in the direction sought with a large enough effect; an effect the other way counts as inactive or inconclusive;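 further: plate controls were DMSO alone for no effect and tamoxifen positive control for full effect; nearly all actives have a fitted effect of over 25% in size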). The settings on record: NIH 3T3 cell viability, qHTS; activity change, negative = cytotoxicity: at 92.2 µM (top of the series). In a few lines: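 Cells seeded at 1000/well, rested 5 hr at 37 °C, then dosed and incubated 40 hr at 37 °C. CellTiter-Glo added, 20 min room temperature, luminescence read. AC50 by Hill fit.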
Assay [3] is described as follows: Cell Viability - H-4-II-E (AID 543; active means well fitted curve in the direction sought with a large enough effect; an effect the other way counts as inactive or inconclusive; further: on the % scale 0 is the no-effect control and ±100 the full control effect; nearly all actives have a fitted effect of over 35% in size). In a few lines:
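Cells seeded at 1500 per well and rested 5 hr; compounds added; 40 hr incubation at 37 °C; CellTiter-Glo added, 20 min at room temperature; luminescence read. Hill-equation fits gave AC50.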

In assay [4] the target is Peroxisome proliferator-activated receptor gamma (Homo sapiens) (UniProt P37231). The assay is described as follows: qHTS assay for small molecule antagonists of peroxisome proliferator-activated receptor gamma signaling (AID 588537; active means well fitted inhibition curve with a large enough effect in the signal ratio, with a control signal flat, not every such curve was filed as active; the % refers to the signal ratio;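 further: reporter cells co-stimulated with 50 nM rosiglitazone agonist during compound treatment; % of control where 0% means no effect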). A digest of the protocol: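 Compounds are tested as concentration series for inhibition of rosiglitazone-driven (50 nM) reporter expression in GeneBLAzer PPAR-gamma-UAS-bla HEK293 cells. After 16 h at 37 C, CCF4 substrate is added for 2 h at room temperature and blue/green fluorescence is measured.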
A general note: In qHTS, concentration-response curves come from the screen itself.

Assay [5] concerns the target Vitamin D3 receptor (Homo sapiens) (UniProt P11473). The assay can be described thus: qHTS assay for small molecule antagonists of vitamin D receptor signaling (AID 588541).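 Further: receptor activated by calcitriol during compound treatment; on the % scale 0 is the no-effect control and ±100 the full control effect.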 A digest of the protocol:
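VDR-UAS-bla HEK293T cells (2000/well, 2% charcoal-stripped FBS) were treated with titrated compounds plus 1-alpha,25-dihydroxyvitamin D3 (50 nM or 3 nM final) for 16 h at 37 C. CCF4 beta-lactamase fluorescence was read; Hill fits gave IC50.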

In assay [6] the target is Thyroid hormone receptor beta (Homo sapiens) (UniProt P10828). The assay can be described thus: qHTS assay for small molecule antagonists of thyroid hormone receptor beta signaling (AID 588547; active means well fitted inhibition curve with a large enough effect in the signal ratio, with a control signal flat, not every such curve was filed as active; the % refers to the signal ratio;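 further: cells stimulated with 0.4 nM T3 agonist during compound exposure; on the % scale 0 is the no-effect control and ±100 the full control effect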). The settings on record: TR-UAS-bla HEK293, beta-lactamase ratio, antagonist mode, 18 h. In a few lines: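 TR-UAS-bla GripTite HEK293 cells in 2% charcoal/dextran FBS medium were preincubated 4 h at 37 C, given compound (0.59 nM to 92 uM) plus 0.4 nM T3 (final) for 18 h, then CCF4 for 2 h at RT; Hill fit gave IC50.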

The nature of assay [7]: qHTS assay for small molecule activators of the nuclear factor-kappa B (NF-kB) signaling pathway (AID 651749; active means well fitted activation curve with a large enough effect in the signal ratio; the % refers to the signal ratio; further: % of control where 0% means no effect). The settings on record: NF-kB-bla ME-180 cells, beta-lactamase FRET ratio, 16 h; stronger effect = higher value. In a few lines: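 Human ME-180 cervical cells with an NF-kB-bla construct; compounds added via 23 nL pin transfer, DMSO as vehicle; incubation 16 hr. Reporter activity measured by FRET disruption.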

Assay [8] is described as follows: qHTS assay for small molecule agonists of the antioxidant response element (ARE) signaling pathway measured by Nrf2-dependant transcriptional activity (AID 720636; active means well fitted curve in the direction sought with a large enough effect in the repeat runs; an effect the other way counts as inactive or inconclusive;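 further: HepG2 cells with an ARE-driven luciferase reporter; % of control where 0% means no effect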). A digest of the protocol: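 In HepG2 cells engineered with an Nrf2-responsive luciferase gene, ARE induction was quantified as luminescence after 16 hr compound treatment at 37 C.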
Assay [9] is described as follows: MultiTox-Fluor Cytotoxicity Assay - LYMP1-001 - Live Cells (AID 947; active means well fitted curve in the direction sought with a large enough effect; an effect the other way counts as inactive or inconclusive;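 further: 0% = DMSO only and full inhibition = tetraoctylammonium bromide control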).
The target of assay [10] is Glucocorticoid receptor (Homo sapiens) (UniProt P04150). The assay is described as follows: qHTS assay for small molecule agonists of glucocorticoid receptor signaling (AID 588532; active means well fitted curve in the direction sought with a large enough effect in the signal ratio, with a control signal flat; the % refers to the signal ratio;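 further: 100% = dexamethasone at 0.1 µM and 0% = DMSO only wells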). The settings on record: HeLa MMTV-bla, beta-lactamase ratio, agonist, 18 h; stronger effect = higher value; percent of dexamethasone control, DMSO zero. A digest of the protocol:
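MMTV-bla HeLa, beta-lactamase reporter; medium with 1% charcoal/dextran-stripped FBS; cpds up to 92 uM, 18 h, 37 C; CCF4 readout 460/530 nm; Hill fit → EC50, efficacy vs 0.1 uM dexamethasone = 100%.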

Assay [11] shares this target. The assay is described as follows: qHTS assay for small molecule antagonists of glucocorticoid receptor signaling (AID 588533; active means well fitted inhibition curve with a large enough effect in the signal ratio, with a control signal flat, not every such curve was filed as active; the % refers to the signal ratio;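 further: cells stimulated with 2 nM dexamethasone as agonist; on the % scale 0 is the no-effect control and ±100 the full control effect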). A digest of the protocol:
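Antagonist-mode qHTS: compound titrations added to GRE-bla HeLa cells, then dexamethasone 2 nM final; 18 h, 37 C. CCF4 FRET fluorescence normalized to dexamethasone and DMSO; IC50 from Hill fit.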

Assay [12] can be described thus: qHTS assay for small molecule agonists of the antioxidant response element (ARE) signaling pathway (AID 651741; active means well fitted activation curve with a large enough effect in the signal ratio; the % refers to the signal ratio; further: potency means the concentration at half of the fitted maximal effect; on activation: % of control where 0% means no effect). In a few lines: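 Reporter: beta-lactamase under ARE, stably in HepG2. Exposure: 16 h, 37 C, compounds delivered in DMSO by pin tool after 5 h cell preincubation. Readout: FRET substrate fluorescence after 2 h at RT.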
Assay [13] is described as follows: qHTS assay for small molecule disruptors of the mitochondrial membrane potential - 1 hr assay (AID 651754). Further: nearly all actives have a fitted effect of over 35% in size. Further: potency means the concentration at half of the fitted maximal effect. A digest of the protocol:
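Loss of mitochondrial potential shifts the cationic dye from red mitochondrial aggregates to green cytoplasmic monomers. Cells (HepG2) are treated with compound for 1 hr before a 30 min dye incubation at 37C.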

Assay [14] can be described thus: qHTS assay for small molecule disruptors of the mitochondrial membrane potential - 5 hr assay (AID 651755). Further: nearly all actives have a fitted effect of over 40% in size. Further: potency means the concentration at half of the fitted maximal effect. In a few lines: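 Seed HepG2 overnight, add compound, incubate 5 hr at 37C and 5% CO2, stain 30 min with Mito-MPS, then measure monomer (490/535 nm) and aggregate (540/590 nm) fluorescence.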
Assay [15] concerns the target Nuclear receptor ROR-gamma (Homo sapiens) (UniProt P51449). The assay is described as follows: qHTS assay for small molecule antagonists of the retinoid-related orphan receptor gamma (ROR-gamma) signaling pathway (AID 651802; active means well fitted curve in the direction sought with a large enough effect; an effect the other way counts as inactive or inconclusive;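 further: CHO cells with doxycycline-induced ROR-gamma expression; on the % scale 0 is the no-effect control and ±100 the full control effect; nearly all actives have a fitted effect of over 60% in size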). In a few lines:
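Steps: cells dispensed; compound or DMSO transferred by pin tool; doxycycline added to induce the ROR response element-driven luciferase; plates held 16hr at 37C; ONE-Glo added and luminescence measured.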

The target of assay [16] is Estrogen receptor (Homo sapiens) (UniProt P03372). The assay can be described thus: qHTS assay for small molecule antagonists of estrogen receptor alpha signaling (AID 588513; active means well fitted curve in the direction sought with a large enough effect in the signal ratio, with a control signal flat, not every such curve was filed as active; the % refers to the signal ratio; further: on the % scale 0 is the no-effect control and ±100 the full control effect). In a few lines: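 ER-alpha-UAS-bla GripTite HEK 293 cells in medium with 2% charcoal/dextran-treated FBS were preincubated 4 h at 37 C, dosed with compound (1:2 titration), stimulated with 0.5nM 17-beta-estradiol for 18 h, then read by CCF4 beta-lactamase fluorescence.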

Assay [17] deals with Peroxisome proliferator-activated receptor delta (Homo sapiens) (UniProt Q03181). The assay is described as follows: qHTS assay for small molecule agonists of peroxisome proliferator-activated receptor delta signaling (AID 588534).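 Further: 0% = DMSO basal wells and 100% = positive control agonist at 10 µM.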 In a few lines:
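Agonist-mode qHTS; reporter cells, 5 hrs 37 C pre-incubation; compound titration, 18 hrs 37 C; CCF4 dye, 2 hrs RT; fluorescence read. EC50/efficacy via Hill fit.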

Assay [18] can be described thus: qHTS assay for small molecule antagonists of peroxisome proliferator-activated receptor delta signaling (AID 588535; active means well fitted inhibition curve with a large enough effect in the signal ratio, with a control signal flat, not every such curve was filed as active; the % refers to the signal ratio;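 on max response: cells co-treated with a PPAR-delta agonist as stimulator during compound exposure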). The settings on record: HEK293T PPARd-UAS-bla, beta-lactamase FRET ratio, 18 h; 460 nm channel. In a few lines: (§1)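 Inhibition of PPAR-delta response element-driven beta-lactamase expression is measured in HEK293T cells exposed to a compound titration series for 18 hrs at 37 C. Half-maximal inhibition comes from Hill equation fitting.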

The target of assay [19] is Peroxisome proliferator-activated receptor delta (Homo sapiens) (UniProt Q03181). The description is as above. A digest of the protocol: as §1
Chain of Peroxisome proliferator-activated receptor delta (Homo sapiens) (Q03181 whole entry, looked up): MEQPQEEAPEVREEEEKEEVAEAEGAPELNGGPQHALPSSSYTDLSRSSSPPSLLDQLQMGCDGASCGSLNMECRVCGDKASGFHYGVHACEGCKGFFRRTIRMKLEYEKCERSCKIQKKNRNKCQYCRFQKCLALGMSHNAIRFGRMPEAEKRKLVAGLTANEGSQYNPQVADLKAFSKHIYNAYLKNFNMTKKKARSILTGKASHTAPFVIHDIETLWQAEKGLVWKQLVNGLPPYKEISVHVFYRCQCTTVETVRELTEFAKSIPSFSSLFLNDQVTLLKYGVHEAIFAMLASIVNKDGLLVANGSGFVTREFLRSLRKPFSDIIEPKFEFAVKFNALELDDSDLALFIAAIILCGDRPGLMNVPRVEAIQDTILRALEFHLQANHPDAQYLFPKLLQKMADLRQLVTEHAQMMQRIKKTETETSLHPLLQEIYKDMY

Chain of Peroxisome proliferator-activated receptor gamma (Homo sapiens) (P37231 whole entry, looked up): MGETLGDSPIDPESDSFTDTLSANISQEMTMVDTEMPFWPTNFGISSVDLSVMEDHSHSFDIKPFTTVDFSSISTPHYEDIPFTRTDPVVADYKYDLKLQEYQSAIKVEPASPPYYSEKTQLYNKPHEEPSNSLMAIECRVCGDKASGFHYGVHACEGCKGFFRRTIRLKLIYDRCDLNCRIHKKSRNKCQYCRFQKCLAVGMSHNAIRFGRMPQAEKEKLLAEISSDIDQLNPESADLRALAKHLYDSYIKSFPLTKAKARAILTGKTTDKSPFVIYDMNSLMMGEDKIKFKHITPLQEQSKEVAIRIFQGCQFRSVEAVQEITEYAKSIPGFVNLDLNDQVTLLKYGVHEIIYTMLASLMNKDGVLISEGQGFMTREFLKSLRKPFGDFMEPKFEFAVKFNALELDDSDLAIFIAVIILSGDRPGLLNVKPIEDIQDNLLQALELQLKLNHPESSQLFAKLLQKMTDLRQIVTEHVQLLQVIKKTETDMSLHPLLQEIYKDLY
Chain of Nuclear receptor ROR-gamma (Homo sapiens) (P51449 whole entry, looked up): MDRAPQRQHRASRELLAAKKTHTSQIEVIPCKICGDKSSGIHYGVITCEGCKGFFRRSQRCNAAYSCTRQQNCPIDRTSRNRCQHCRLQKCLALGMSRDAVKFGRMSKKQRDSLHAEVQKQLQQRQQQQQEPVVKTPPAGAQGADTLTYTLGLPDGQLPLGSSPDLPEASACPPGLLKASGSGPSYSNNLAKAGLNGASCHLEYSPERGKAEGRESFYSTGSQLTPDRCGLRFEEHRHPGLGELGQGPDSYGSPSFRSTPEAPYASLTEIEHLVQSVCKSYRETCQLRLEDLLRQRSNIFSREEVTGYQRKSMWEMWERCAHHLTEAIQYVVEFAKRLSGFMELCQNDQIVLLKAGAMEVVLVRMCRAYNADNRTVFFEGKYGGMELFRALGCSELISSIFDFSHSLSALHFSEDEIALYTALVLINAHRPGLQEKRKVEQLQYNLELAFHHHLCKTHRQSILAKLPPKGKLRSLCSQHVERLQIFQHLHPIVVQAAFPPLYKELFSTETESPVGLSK
Chain of Thyroid hormone receptor beta (Homo sapiens) (P10828 whole entry, looked up): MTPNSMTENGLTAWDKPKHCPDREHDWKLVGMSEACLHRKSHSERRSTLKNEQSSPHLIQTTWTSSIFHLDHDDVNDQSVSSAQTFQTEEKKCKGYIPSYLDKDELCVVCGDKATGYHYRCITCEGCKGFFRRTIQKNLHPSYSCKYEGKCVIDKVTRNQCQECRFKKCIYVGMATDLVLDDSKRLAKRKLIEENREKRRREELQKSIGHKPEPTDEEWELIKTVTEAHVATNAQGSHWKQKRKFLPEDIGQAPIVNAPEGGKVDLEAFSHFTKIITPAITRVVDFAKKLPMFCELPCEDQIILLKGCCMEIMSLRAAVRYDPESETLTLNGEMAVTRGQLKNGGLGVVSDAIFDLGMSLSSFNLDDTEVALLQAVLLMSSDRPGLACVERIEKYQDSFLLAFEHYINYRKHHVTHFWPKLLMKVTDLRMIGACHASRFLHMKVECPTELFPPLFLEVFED
Chain of Glucocorticoid receptor (Homo sapiens) (P04150 whole entry, looked up): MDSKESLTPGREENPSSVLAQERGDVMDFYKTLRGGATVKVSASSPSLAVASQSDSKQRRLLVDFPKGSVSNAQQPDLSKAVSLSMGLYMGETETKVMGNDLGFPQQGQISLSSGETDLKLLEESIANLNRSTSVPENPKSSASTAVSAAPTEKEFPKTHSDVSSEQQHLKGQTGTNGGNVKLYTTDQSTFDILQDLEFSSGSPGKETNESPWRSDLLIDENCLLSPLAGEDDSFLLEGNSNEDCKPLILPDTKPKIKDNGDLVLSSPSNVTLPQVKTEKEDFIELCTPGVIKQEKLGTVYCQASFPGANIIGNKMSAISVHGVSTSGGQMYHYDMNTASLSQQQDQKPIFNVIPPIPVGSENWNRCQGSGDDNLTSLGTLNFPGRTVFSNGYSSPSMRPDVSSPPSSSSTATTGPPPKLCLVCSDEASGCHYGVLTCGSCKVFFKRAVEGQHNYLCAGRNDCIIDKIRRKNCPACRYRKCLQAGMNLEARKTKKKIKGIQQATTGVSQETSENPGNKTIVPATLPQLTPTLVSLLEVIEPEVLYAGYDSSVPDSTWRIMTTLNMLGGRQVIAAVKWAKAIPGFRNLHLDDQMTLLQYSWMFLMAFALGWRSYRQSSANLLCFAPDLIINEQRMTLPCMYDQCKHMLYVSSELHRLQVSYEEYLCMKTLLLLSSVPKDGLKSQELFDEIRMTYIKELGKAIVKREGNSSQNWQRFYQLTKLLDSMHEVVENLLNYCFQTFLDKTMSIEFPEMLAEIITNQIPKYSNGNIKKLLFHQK
Chain of Vitamin D3 receptor (Homo sapiens) (P11473 whole entry, looked up): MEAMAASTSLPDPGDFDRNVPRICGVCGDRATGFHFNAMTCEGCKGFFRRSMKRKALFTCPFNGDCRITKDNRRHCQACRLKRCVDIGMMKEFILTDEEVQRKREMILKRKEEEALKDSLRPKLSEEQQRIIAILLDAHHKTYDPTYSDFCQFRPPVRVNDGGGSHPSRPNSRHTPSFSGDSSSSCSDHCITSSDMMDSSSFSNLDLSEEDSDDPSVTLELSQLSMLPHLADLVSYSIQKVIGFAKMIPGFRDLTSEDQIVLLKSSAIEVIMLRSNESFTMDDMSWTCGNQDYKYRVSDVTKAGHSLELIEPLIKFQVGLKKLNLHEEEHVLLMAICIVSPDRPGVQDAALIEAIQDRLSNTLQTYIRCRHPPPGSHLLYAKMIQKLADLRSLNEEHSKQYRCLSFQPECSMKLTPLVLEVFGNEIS
Chain of Estrogen receptor (Homo sapiens) (P03372 whole entry, looked up): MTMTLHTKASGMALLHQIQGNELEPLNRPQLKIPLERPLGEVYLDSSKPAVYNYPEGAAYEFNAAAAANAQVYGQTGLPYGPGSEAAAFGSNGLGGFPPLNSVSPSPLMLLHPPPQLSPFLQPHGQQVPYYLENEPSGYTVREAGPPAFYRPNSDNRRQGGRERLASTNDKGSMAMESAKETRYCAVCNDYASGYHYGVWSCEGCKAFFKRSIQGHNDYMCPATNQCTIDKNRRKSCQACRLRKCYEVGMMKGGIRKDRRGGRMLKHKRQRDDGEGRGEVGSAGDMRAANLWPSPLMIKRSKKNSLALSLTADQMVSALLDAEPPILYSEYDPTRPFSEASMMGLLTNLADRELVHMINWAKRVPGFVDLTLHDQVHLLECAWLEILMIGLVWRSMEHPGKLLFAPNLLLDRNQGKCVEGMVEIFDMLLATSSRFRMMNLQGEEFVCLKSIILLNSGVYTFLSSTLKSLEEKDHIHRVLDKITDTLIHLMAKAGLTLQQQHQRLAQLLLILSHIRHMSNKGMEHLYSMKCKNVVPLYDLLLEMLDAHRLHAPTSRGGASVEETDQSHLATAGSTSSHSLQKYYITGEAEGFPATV

With `S=C1NCCN1`, the Potency in assay [1] was > 92 µM (inactive). Further, the Potency entry in [2], in [3], in [4] and in assay [8] was “inactive” in each case. Besides, the result in [5] was inactive. In addition, the activity change % (negative = inhibition) in assay [6] was -23.2% (inactive) and -6.83% (inactive). Also, the activation in [7] is 0.43% (inactive) and 0.618% (inactive).

With `O=C(O)C(Cl)(Cl)Br`, the Potency in assay [1] is > 92 µM (inactive); in assay [12], 42.2 µM (active). The Potency entry in assay [2], in assay [3], in assay [4], in [13], in [14] and in [15] was “inactive” throughout. Also, the Potency entry in [8] is “inactive”. Besides, the molecule was called inactive in assay [9], in [11] and in [5]. The activation in assay [10] is -2.11% (inactive).

For the molecule `C=COC(C)=O`, the Potency entry in assay [2], in assay [13] and in assay [15] was “inactive” throughout. Besides, in assay [5], the molecule was called inactive. The activation in assay [7] is -0.411% (inactive).

With `Oc1ccc(Cl)c(Cl)c1`, the Potency in [1] is > 92 µM (inactive); in assay [13], 33.5 µM (active); in assay [14], 42.2 µM (active). The Potency entry in assay [3], in assay [16], in assay [4] and in [8] was “inactive” each time. For the same molecule, the outcome in assay [9], in assay [17], in assay [19] and in assay [5] was inactive. In addition, in [18], the max response was -12.5%.

For `Cl/C=C/CCl`, the Potency in assay [1] was > 92 µM (inactive). Further, the Potency result in assay [2], in assay [4], in assay [12], in [13], in [14] and in assay [15] was “inactive” in each case. Moreover, the molecule was called inactive in assay [9], in assay [11], in [17], in assay [19] and in [5]. In addition, the activation in [10] is 1.37% (inactive); in [7], 0.574% (inactive). Further, the max response in assay [18] came out at 5.14%. Besides, the activity change % (negative = inhibition) in [6] is -4.73% (inactive).

Consider `CCCCCc1cc(O)cc(O)c1`, for which the Potency entry in assay [2], in [3], in [15] and in [8] was “inactive” in each case. The result in assay [9] and in assay [17] was inactive. Moreover, the activity change % (negative = inhibition) in [6] was -2.41% (inactive). In addition, the figures for the Potency in assay [12], in assay [13] and in assay [14] were 42.2 µM (active), 37.6 µM (active) and 37.6 µM (active), respectively.

`COc1cc(-c2ccc(N)c(OC)c2)ccc1N`: the Potency was > 92 µM (inactive) in [1]; 1.06 µM (active) and 2.17 µM (active) in assay [12]; 37.6 µM (active) in assay [13]. The Potency entry in assay [3] and in [4] was “inactive” throughout. Moreover, the call in [9], in assay [17] and in assay [19] was inactive. Also, the max response in [18] was 17.7% and -36%. Further, the activation in assay [7] was 0.354% (inactive) and 3.2% (inactive) and 2.92% (inactive).

On to `CCCCC(=O)Cl`, for which the Potency in assay [1] is > 92 µM (inactive). Besides, the Potency entry in [2], in assay [3], in [13], in assay [14] and in assay [8] was “inactive” in each case. Also, the molecule was classed as inactive in [9], in assay [11], in assay [17], in assay [19] and in [5]. Further, in [18], the max response was 20%. In addition, in assay [7], the activation was -1.31% (inactive).

The record behind these values is PubChem BioAssay (NCATS).
